Screening data as filed in PubChem BioAssay.
Only some compounds are listed: those with a hit (about 9.2% of all), similar ones and a draw of the others.
ELG1 DNA repair – qHTS screen for small molecules that inhibit ELG1-dependent DNA repair in human embryonic kidney (HEK293T) cells expressing luciferase-tagged ELG1; 2.3% of 330,000 active; AID 504467, 2011; Potency, µM (highest dose often 46.1 µM), inactives show at the top dose activity change, negative = inhibition, most hits filed as inhibitors; HEK293T ELG1-luciferase reporter, luminescence, 16 h; DNA damage induced by 5-fluorouridine; further: on the % scale 0 is the no-effect control and ±100 the full control effect; nearly all actives have a fitted effect of over 55% in size
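HEK293T cells expressing luciferase-tagged ELG1 (2,000/well) received 5-Fluorouridine plus compound or DMSO for 16 hr at 37 °C. Luciferase was read by ONE-Glo luminescence after 30 min at room temperature.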
FLuc counter – qHTS profiling assay for firefly luciferase inhibitor/activator using purifed enzyme and Km concentrations of substrates (counterscreen for miR-21 project); purified FLuc, Km substrates, luminescence inhibition; Potency, µM (titrated, usually from 57.5 µM), for inactives: top-dose activity change, negative = inhibition, usual class: inhibitors; 6.9% of 360,000 active; AID 588342, 2011;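 further: plate controls were vehicle for no effect and reference inhibitor for full effect; nearly all actives have a fitted effect of over 55% in size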
Target sequence (P08659 whole entry, looked up): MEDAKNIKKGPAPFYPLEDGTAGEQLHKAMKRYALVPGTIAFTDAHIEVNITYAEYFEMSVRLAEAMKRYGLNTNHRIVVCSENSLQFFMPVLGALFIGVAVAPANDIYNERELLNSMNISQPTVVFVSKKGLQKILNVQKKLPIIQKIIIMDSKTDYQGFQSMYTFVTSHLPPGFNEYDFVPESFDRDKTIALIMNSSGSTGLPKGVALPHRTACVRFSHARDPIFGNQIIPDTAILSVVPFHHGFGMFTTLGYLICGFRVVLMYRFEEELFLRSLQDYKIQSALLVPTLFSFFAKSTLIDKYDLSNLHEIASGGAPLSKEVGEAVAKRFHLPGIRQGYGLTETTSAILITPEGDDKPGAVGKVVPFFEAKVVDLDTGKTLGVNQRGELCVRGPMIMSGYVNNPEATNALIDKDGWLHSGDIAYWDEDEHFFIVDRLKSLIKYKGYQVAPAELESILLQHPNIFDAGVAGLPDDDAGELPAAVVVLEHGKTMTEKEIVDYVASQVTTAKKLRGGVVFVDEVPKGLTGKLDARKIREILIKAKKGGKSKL
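Biochemical qHTS of compounds, final roughly 60 µM downward over six points, against 10 nM purified firefly luciferase using Km concentrations of substrates (10 uM D-luciferin, 10 uM ATP) in Tris acetate pH 7.5 buffer; luminescence output.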
NPC1 prom act – qHTS Assay for NPC1 Promoter Activators. 2.4% of 320,000 active. Huh7 NPC1 promoter luciferase reporter, 24 h. Potency, µM (highest dose often 9.22 µM), for inactives: at the top dose activation, usual class: activators; further: % of control where 0% means no effect; nearly all actives have a fitted effect of over 60% in size
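Stable NPC1-promoter luciferase Huh7 line; cpd (DMSO) 24 h, 37 °C, 5% CO2; Amplite luciferase reagent 10 min RT; luminescence readout. qHTS format.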
Rab9 promoter act – qHTS Assay for Rab9 Promoter Activators | Huh7 Rab9 promoter-luciferase reporter, luminescence, 24 h | Potency, µM (highest dose often 9.22 µM), inactives show at the top dose activation, negative = inhibition, usual class: activators | 2.8% of 320,000 active | AID 485297, 2010; further: % of control where 0% means no effect; nearly all actives have a fitted effect of over 60% in size
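Huh7 reporter line, Rab9 promoter upstream of luciferase. Compound exposure 24 h at 37 °C in reduced-serum medium with 10% FBS. Read-out: luminescence.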
SMN2 splice up – qHTS Assay for Enhancers of SMN2 Splice Variant Expression. AID 1458, 2008. 2.8% of 210,000 active. Potency, µM (doses to about 46.1 µM), without a hit: at the highest dose activity change, positive = activation, hits mostly activators. HEK293 SMN2-luciferase splicing reporter, luminescence, 30-36 h; further: % of control where 0% means no effect; nearly all actives have a fitted effect of over 55% in size
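qHTS luciferase splicing reporter: luminescence rises when SMN2 exon 7 is included in transfected HEK293 cells. Compound exposure lasted 30-36 h at 37C, with 4.5 mM final sodium butyrate as control, followed by a ONE-Glo read.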
ELG1 genotox – qHTS screen for small molecules that induce genotoxicity in human embryonic kidney (HEK293T) cells expressing luciferase-tagged ELG1 | HEK293T ELG1-luciferase reporter, luminescence, 16 h | Potency, µM (series often up to 46 µM), inactives show at the highest dose activity change, positive = activation, most hits filed as activators | 1.3% of 330,000 active | AID 504466, 2011; further: % of control where 0% means no effect; nearly all actives have a fitted effect of over 60% in size
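DMSO vehicle served as control against compound-treated ELG1-luciferase HEK293T cells; exposure lasted 16 hr at 37 °C and 5% CO2, followed by ONE-Glo luminescence detection after 30 min.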
* = called active by the depositor; ? = inconclusive; / = no result shown; [ ] = another dose, or the depositor's remark. The call rests on the fitted dose curve; in most records, active means well fitted curve in the direction sought with a large enough effect; inconclusive means small, poorly fitted or top-dose-only effect, or another doubt; inactive means no such curve, though single readings can be large; an effect the other way counts as inactive or inconclusive. Potency means the concentration at half of the fitted maximal effect.

SMILES | ELG1 DNA repair | FLuc counter | NPC1 prom act | Rab9 promoter act | SMN2 splice up | ELG1 genotox
COc1cc(C(=O)Nc2ccc(C(C)=O)cc2)c(Br)c(OC)c1OC | ? | 16.9µM* | 24.5% | ? | ? | 7.6%
Cc1cc(C)cc(NC(=S)/N=C(\N)Nc2nc(C)c3ccccc3n2)c1 | 18.4µM* | -2.3% | -8.1% | -17.7% | -66.2% | -5.2%
O=C(O)c1ccc(NC2=C/C(=N/S(=O)(=O)c3ccccc3)c3ccccc3C2=O)cc1 | 4.61µM* | 15.1µM* | -39.9% | -39.5% | -102.8% | -16.3%
CCCc1cnc(N2CCN(C(=O)c3ccccc3)CC2)nc1 | ? | -1.4% | -5.2% | -2.4% | / | -5.8%
CC1=C(c2ccc(C)c(C)c2)S(=O)(=O)N=C1N1CCC(C(=O)N2CCC(C(N)=O)CC2)CC1 | / | -1.7% | / | / | / | /
O=C(Nc1cccc(-c2ccc(N3CCOCC3)nn2)c1)c1ccccc1 | 0.0% | 2.69µM* | 2.82µM* | ? | / | ?
Nc1ccc2nc(-c3ccc(N)c(Cl)c3)[nH]c2c1 | 4.1% | 6.01µM* | ? | 2.82µM* | ? | ?
O=C(/C=C\Nc1ccc2c(c1)OCO2)c1cccs1 | ? | 0.12µM* | 1.41µM* | 0.562µM* | / | 1.03µM*
N#Cc1ccccc1NC(=O)CSc1nnc(-c2ccccc2)n1-c1ccccc1 | ? | 0.7% | 3.5% | 1.7% | -20.3% | -28.8%
Cc1ccc(CS(=O)(=O)Cc2ccc(C(=O)NC3CCCC3)o2)cc1 | -11.2% | 2.7% | -4.3% | -2.8% | / | 1.7%
COc1ccc(CCNC(=O)CCS(=O)(=O)c2cc(Br)cc3c2N(C(C)=O)CC3)cc1OC | / | 1.4% | / | / | -0.7% | /
Cc1ccc(NC(=O)NNC(=O)c2cc3ccccc3cc2O)cc1C | 7.2% | -3.2% | 1.2% | 8.0% | / | 4.9%
O=C(NC(=S)Nc1ccc2c(c1)OCCO2)c1ccco1 | ? | 1.69µM* | ? | 1µM* | / | ?
O=C(Nc1cccc(S(=O)(=O)NC2=NCCCCC2)c1)c1cc(-c2ccccc2Cl)nc2ccccc12 | 23.1µM* | -1.9% | -1.9% | -2.7% | 1.4% | -6.7%
COCCCN(C(=O)C1CCC1)c1c(N)n(Cc2ccccc2)c(=O)[nH]c1=O | 15.3% | -0.8% | -2.8% | 2.4% | / | 0.6%
O=C(CSc1nc2cccnc2n1Cc1ccccc1)NCc1ccco1 | 4.0% | -3.0% | 3.1% | -0.8% | 19.0% | -3.6%
Cc1csc(NC(=O)c2cccc(S(=O)(=O)N3CCN(C)CC3)c2)n1 | ? | -5.3% | -2.5% | -3.1% | 1.8% | -4.8%
CCOC(=O)Cc1c(C)nc2c(-c3ccccc3)c(C)nn2c1C | -17.8% | 21.3µM* | -2.0% | 0.4% | -10.6% | -0.2%
COC(=O)/C(=C1/Oc2cc(C)oc(=O)c2S1)C(F)(F)F | ? | -2.3% | -14.3% | -3.0% | -132.9% | -7.9%
O=C(Nc1ccc2nc3ccccc3nc2c1)c1ccc(Br)cc1 | ? | -2.5% | 18.8% | 28.1% | 3.2% | -0.7%
CCOc1ccccc1NC(=O)c1cc(-c2cc(OC)c(OC)c(OC)c2)nc2ccccc12 | ? | -0.2% | -2.5% | 9.3% | / | -9.3%
O=C(CSc1nnc(-c2ccc(Cl)cc2)n1-c1ccc(Cl)cc1)N/N=C/c1ccco1 | 23.1µM* | 0.9% | -2.1% | -0.5% | -27.6% | -6.8%
COc1cccc(NC(=S)N2CCC(c3ccc(C)cc3)C2)c1 (stereo not given) | ? | 13.5µM* | 29.4% | ? | / | 6.7%
COc1ccc(/C(N)=N/OC(=O)c2ccc(Br)o2)cc1 | ? | 6.01µM* | ? | ? | / | ?
N/C(=N\OC(=O)c1cccc(Br)c1)c1ccccn1 | ? | 0.426µM* | 3.55µM* | 3.98µM* | / | ?
SMILES | ELG1 DNA repair | FLuc counter | NPC1 prom act | Rab9 promoter act | SMN2 splice up | ELG1 genotox
O=C(Nc1nnc(SCc2ccccc2F)s1)C1=COCCO1 | ? | 16.9µM* | 2.51µM* | 3.55µM* | / | 10.3µM*
COc1ccc(Oc2nnc(C)c3ccccc23)cc1 | ? | 12µM* | 2.51µM* | 3.98µM* | ? | ?
CC(C)C/C=C1\CCc2c([nH]c3ccccc23)C1=O | ? | ? | 29.3% | 2.82µM* | / | ?
O=C(NC(=S)Nc1cccc(CO)c1)c1ccc(-c2ccccc2)cc1 | 9.9% | ? | 1µM* | 1.58µM* | ? | 3.2%
O=C1/C(=C/c2ccncc2)CCc2ccccc21 | -7.5% | 8.49µM* | -0.4% | -4.1% | / | 3.9%
O=C(c1ccc(NS(=O)(=O)c2ccc3c(c2)OCCO3)cc1)N1CCCCC1 | 23.1µM* | 6.6% | -5.0% | -3.8% | / | -11.9%
Cc1cc(OCc2cc(C(=O)N(C)C(C)c3ccccn3)no2)cc(C)c1Cl (stereo not given) | ? | 19µM* | ? | ? | / | ?
COc1ccccc1CNc1nc(-c2ccco2)nn1S(C)(=O)=O | / | -0.8% | / | / | / | /
CCCCn1c(CCNC(=O)c2cccs2)nc2ccccc21 | -27.7% | 4.1%[2.3 µM] | 3.55µM* | 28.9% | 8.8% | -3.7%
COc1cc(/C=C/C(=O)c2ccc3c(c2)OCO3)cc(Cl)c1O | -11.1% | 8.49µM* | -4.3% | 1.3% | / | -2.3%
CCS(=O)(=O)Nc1cccc(-c2cn3c(n2)SCC3)c1 | 15.2% | -2.0% | -0.2% | -3.3% | / | 3.0%
CCC(=O)Nc1cc(C(=O)OCC(=O)c2ccccc2Cl)ccc1C | ? | 8.49µM* | ? | 3.55µM* | / | ?
O=C(/C=C/c1ccccc1[N+](=O)[O-])Oc1ccccc1 | 8.2% | 6.75µM* | -5.5% | -1.4% | / | 0.0%
CC(C)(C)OC(=O)N1CCC(c2c(C(=O)NCCN3CCOCC3)cnn2-c2ccc(F)cc2)CC1 | / | -3.0% | / | / | / | /
Cc1cc(/C=C2/C(=O)NN(c3ccccc3)C2=O)c(C)n1-c1ccc(O)cc1 | ? | 0.151µM* | ? | 2.51µM* | -77.5% | ?
CC(C)c1ccc(NC(=O)c2cc3c(=O)oc4ccccc4c3s2)cc1 | / | -5.5% | / | / | 3.1% | /
Cc1cc(C(=O)N[C@@H](c2ccccc2)[C@]2(C)C[C@H]2[C@@H](C)C(=O)Nc2ccc3ccccc3c2)n(C)n1 | / | / | / | / | 7.1% | /
Cc1cc(C)cc(NC(=O)C2CCN(S(=O)(=O)c3c(C)noc3/C=C/c3ccco3)CC2)c1 | / | -2.2% | / | / | -4.7% | /
C=CCOC(=O)C1=C(C)NC(SCC(=O)N(CC)CC)=C(C#N)C1c1ccco1 (stereo not given) | 8.2µM* | 2.4% | 0.6% | -2.7% | -27.8% | -11.1%
